According to PubChem BioAssay (NCI):
This is part of a sample that, as a whole, favours compounds with a hit. Of some 83,000 tested, about 20% had one in any assay.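 Values shown are percent growth following 48 h exposure of cells in 96-well plates to a single concentration of compound; below 10 was considered active.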 A number with no mark means an inactive call. Calls of active or inactive are those of the source.

Tests used:
Experiment in all cases: NCI-60 one-dose screen, 48 h (100 = growth as untreated, 0 = no growth, -100 = all killed)
Settings in all cases: 10 µM
SK-MEL-2 melanoma = tested on: SK-MEL-2 melanoma
EKVX NSCLC = tested on: EKVX NSCLC
SN12C renal = tested on: SN12C renal
UO-31 renal = tested on: UO-31 renal
TK-10 renal = tested on: TK-10 renal
ACHN renal = tested on: ACHN renal
CAKI-1 renal = tested on: CAKI-1 renal
A498 renal = tested on: A498 renal
CCRF-CEM leukemia = tested on: CCRF-CEM leukemia
MOLT-4 leukemia = tested on: MOLT-4 leukemia

Row | Structure (SMILES) | growth (SK-MEL-2 melanoma) | growth (EKVX NSCLC) | growth (SN12C renal) | growth (UO-31 renal) | growth (TK-10 renal) | growth (ACHN renal) | growth (CAKI-1 renal) | growth (A498 renal) | growth (CCRF-CEM leukemia) | growth (MOLT-4 leukemia)
1 | NC(=O)c1cccc(-n2ccc3cc(NC(=O)Nc4ccc(Cl)c(C(F)(F)F)c4)ccc32)n1 | 97.2% | 57.7% | 73.4% | 77.3% | 83.7% | 71.3% | 61% | 56.9% | 62.5% | 52%
2 | COc1ccc(C(=O)N/N=C/c2cc(C(F)(F)F)ccc2Cl)cc1 | 104% | 75.7% | 93.6% | 88.9% | 107% | 108% | 89.2% | 67% | 103% | 92.5%
3 | O=S(=O)(Oc1ccc(-c2ccc3sccc3c2)cc1)c1ccc(F)cc1 | 114% | 91.5% | 96.5% | 92.2% | 93.7% | 107% | 82.7% | 95.3% | 86.1% | 89.4%
4 | CCN(CC)CCCC(Nc1c2ccc(Cl)cc2nc2ccc(OC)cc12)c1ccc(F)cc1 (centres undefined) | 116% | 40.2% | 25.7% | -43.3% (active) | -59.6% (active) | -58.9% (active) | 87.6% | 59.5% | -18.5% (active) | 2.74% (active)
5 | CCN(CCCNc1cc2c(c(N)c1S(=O)(=O)O)C(=O)c1ccccc1C2=O)c1ccccc1 | 103% | 103% | 87.4% | 75.2% | 116% | 103% | 95.7% | 103% | 102% | 108%
6 | COc1cc(CNC(=O)C2CSC3(C)c4ccccc4C(=O)N23)cc(OC)c1OC (centres undefined) | 89.3% | 108% | 91.6% | 90.3% | 102% | 97.4% | 89.8% | 90.5% | 90.7% | 81.2%
7 | C=C1CCC2(C#N)[C@H]3[C@H](CC[C@@H]2C)[C@@H](C)C[C@@H](CC(C)(C)NC(=O)CN2CCC2=O)[C@H]13 (some centres undefined) | 64.4% | 52.6% | 57.1% | 47.3% | 81.4% | 65.6% | 56.4% | 92.1% |  | 
8 | O=C(CCC(C(=O)c1ccccc1)c1ccccc1)c1ccccc1 (centres undefined) | 45.4% | 76.2% | 79.7% | 72.1% | 102% | 72.2% | 52% | 80.6% | 38.2% | 46.2%
9 | C/C=C/C1=CN2C(=O)c3cc(OC4OC(C)C(NC)C(C)(O)C4O)c(C)c(O)c3N=C[C@@H]2C1 (some centres undefined) | 17.9% | -3.19% (active) | 1.37% (active) | -44.5% (active) | 16.2% | 3.15% (active) | 9.27% (active) | -83.1% (active) | 1.22% (active) | 2.33% (active)
10 | Cc1ccc(-n2nnnc2N)c(C)c1 | 114% | 98.5% | 113% | 94.6% | 136% | 102% | 94.5% | 80% | 112% | 109%
11 | O=C(CCl)Oc1ccc(OC(=O)CCl)cc1 | 96.1% | 90.4% | 87.2% | 64.1% | 113% | 75.2% | 93.7% | 97.4% | 13.3% | 84.2%
12 | CNS(=O)(=O)Oc1ccc(-c2sc3cc(OS(=O)(=O)NC)ccc3c2C(=O)c2ccc(OCCN3CCCCC3)cc2)cc1 | 83.7% | 79.6% | 79.5% | 50.9% | 99.5% | 96.8% | 59.3% | 76.2% | 46.5% | 23.2%
13 | CCOC(=O)CC(S(=O)(=O)c1ccccc1)S(=O)(=O)c1ccccc1 | 97.4% | 113% | 95.7% | 72.4% | 56.4% | 63.6% | 90.1% | 115% | 62.7% | 87.1%
14 | O=C1/C=C/[C@@H](O)[C@@H]2C[C@@H](O)C[C@H]2/C=C/CCC[C@H](C(F)(F)F)O1 | -18.3% (active) | 10.3% | 4.4% (active) | -6.75% (active) | -21% (active) | 3.63% (active) | 4.59% (active) | -18.2% (active) | 1.24% (active) | -0.315% (active)
15 | CC(=O)Nc1ccc(S(=O)(=O)c2ccnc3cc(Cl)ccc23)cc1 | 79.2% | 86.7% | 81% | 106% | 82.3% | 69.3% | 75.3% | 95.9% | 52.9% | 68.8%
16 | COc1cccc(-c2nc3sccn3c2-c2cccc(S(C)(=O)=O)c2)c1 | 115% | 78.4% | 99.1% | 73.1% | 102% | 96.2% | 82.2% | 106% | 98.2% | 104%
17 | COc1cc2nc(SCC(=O)Nc3cc(OC)c(OC)c(OC)c3)n(Cc3ccccc3)c(=O)c2cc1OC | 45.4% | 75.5% | 69.1% | 48.9% | -12.5% (active) | 66.1% | 84.8% | -8.93% (active) |  | 
18 | CCCC1(CN2c3ccccc3Sc3ccc(Cl)cc32)CCN(CC)C1 (centres undefined) | -3.45% (active) | -12.8% (active) | 23.1% | -1.01% (active) | -56.6% (active) | 0.109% (active) | -14.2% (active) | 8.05% (active) | -11.2% (active) | -27.9% (active)
19 | OC(CNc1ccnc2cc(Cl)ccc12)CNC1CCCCC1 (centres undefined) | 91.8% | 88.1% | 85.9% | 61.2% | 96.1% | 81.8% | 71.2% | 59.6% | 80.5% | 
20 | Nc1cc(-c2ccc(Cl)cc2)nn1-c1nc2ccccc2nc1Cc1ccccc1 | 100% | 78.6% | 94.1% | 87% | 99.2% | 103% | 80.7% |  |  | 
21 | CC(C)c1ccc(C(C)C(=O)N(CC2=C(C(C)c3ccccn3)c3ccccc3C2)C(C)C)cc1 (centres undefined) | 24.1% | 13.6% | 34% | -12.2% (active) | 53.8% | 36.6% | 3.55% (active) | 49.1% | 30.4% | 
22 | CC[C@@H]1NC(=O)[C@H]([C@H](O)[C@H](C)C/C=C/c2ccc(CN3C(=O)CCCC3=O)cc2)N(C)C(=O)[C@H](C(C)C)N(C)C(=O)[C@H](CC(C)C)N(C)C(=O)[C@H](CC(C)C)N(C)C(=O)[C@@H](C)NC(=O)[C@H](C)NC(=O)[C@H](CC(C)C)N(C)C(=O)[C@H](C(C)C)NC(=O)[C@H](CC(C)C)N(C)C(=O)CN(C)C1=O | 38.2% | 37.4% | 71.1% | 49.7% | 39.8% | 40.3% | 77.3% | 4.54% (active) | 11.6% | 21.8%
23 | CC1OC2CC(=O)OC2C2=C1C(=O)c1c(O)c3c(c(O)c1C2=O)C1CC(O)C3(O)C(C)O1 (centres undefined) | -55.7% (active) | 13.1% | -33% (active) | 1.82% (active) | -16.6% (active) | -16.2% (active) | 8.24% (active) | -18.1% (active) | 12% | -21.7% (active)
24 | CN(C)CCC1(c2ccccc2)CCN(C)C1=O (centres undefined) | 95.4% | 110% | 103% | 87.4% | 112% | 102% | 103% | 94.1% | 103% | 95.6%
25 | OCC1OC2C(NC(=S)N2c2ccccc2)C(O)C1O (centres undefined) | 111% | 101% | 91.1% | 101% | 109% | 103% | 91.4% | 95.1% | 93.6% | 107%
26 | COC(=O)c1cc2oc(/C=C3/SC(=S)N(N)C3=O)cc2n1Cc1ccccc1 | -14% (active) | 55.8% | 63.5% | -22.1% (active) | -4.58% (active) | 48.5% | 60.2% | -76.4% (active) | 6.84% (active) | 4.64% (active)
27 | Cc1cc(Cl)ccc1Nc1nc(C(F)(F)F)ccc1C(=O)N/N=C/c1cccc(O)c1 | 16% | 20.8% | 52.3% | 6.02% (active) | 85.9% | 28.3% | 25.5% | -41.5% (active) | 4.04% (active) | 3.63% (active)
28 | COc1ccc(C(=O)CC(CC(=O)c2ccc(OC)cc2)c2c(C)nn(-c3ccccc3)c2Cl)cc1 | 94.3% | 102% | 93.3% | 72.8% | 103% | 90.8% | 85.1% | 80.8% |  | 
